We go through 28 molecules from PubChem BioAssay (NCATS).

Assay [1] has as its target Alpha-galactosidase (Coffea arabica) (UniProt Q42656). Put plainly: Counterscreen for Glucocerebrosidase Inhibitors: qHTS Assay for Coffee Bean alpha-Galactosidase at pH 4.5 (AID 957; active means well fitted curve in the direction sought with a large enough effect; an effect the other way counts as inactive or inconclusive;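 further: plate controls were enzyme alone for no effect and no enzyme for full effect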). The method, boiled down:
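Fluorogenic qHTS at pH 4.5 (citrate buffer with Tween-20): 2 nM enzyme, 80 uM 4-MU-alpha-galactoside substrate, compound titrated 0.7 nM to 77 uM, 20 min room temperature. Glycine/NaOH stop; 4-MU read Ex 365/Em 440; Hill-equation AC50 against no-enzyme and enzyme controls.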
A general note: A counterscreen serves to expose hits that act by an unwanted route or on another target.

Assay [2] shares this target. Put plainly: Counterscreen for Glucocerebrosidase Inhibitors: qHTS Assay for Coffee Bean alpha-Galactosidase at pH 5.9 (AID 998; active means well fitted curve in the direction sought with a large enough effect; an effect the other way counts as inactive or inconclusive;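 further: plate controls were uninhibited enzyme for no effect and no-enzyme basal signal for full effect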). In short, it runs like this: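 Fluorogenic 4-MU substrate hydrolysis, 80 uM substrate and 2 nM coffee bean alpha-galactosidase, pH 5.9 citrate buffer, 20 min at room temperature, then NaOH/glycine stop. Titration 0.7 nM–77 uM, normalized to no-enzyme and enzyme controls, AC50 via Hill equation.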

A short description of assay [3]: Validation screen for inhibitors of Lassa infection (AID 463096). Further: potency means the concentration at half of the fitted maximal effect. On activity change, negative = inhibition: on the % scale 0 is the no-effect control and ±100 the full control effect.
A short description of assay [4]: Inducers of the Endoplasmic Reticulum Stress Response (ERSR) in human glioma: Validation (AID 504836; active means well fitted curve in the direction sought with a large enough effect; an effect the other way counts as inactive or inconclusive; further: 0% is about no effect). The method, boiled down:
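ERSR induction read as luciferase luminescence (Bright-Glo, 10 min at room temperature) in stably transfected human U87-MG glioma cells exposed to compounds for 16 h, using GRP78 as sensor.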

Assay [5] is described as follows: qHTS for Inhibitors of the Functional Ribonucleoprotein Complex (vRNP) of Lassa (LASV) Arenavirus: LASV Primary Screen - GLuc reporter signal (AID 1347082; calls by dose curve; tested in HEK293 reporter line; further: nearly all actives have a fitted effect of over 60% in size; further: potency means the concentration at half of the fitted maximal effect; on activity change, negative = inhibition: on the % scale 0 is the no-effect control and ±100 the full control effect).
Assay [6] can be described thus: qHTS for Inhibitors of the Functional Ribonucleoprotein Complex (vRNP) of Lymphocytic Choriomeningitis Arenaviruses (LCMV): Viability assay - alamar blue signal for LCMV Primary Screen (AID 1347085; calls by dose curve; tested in HEK293 reporter line; further: nearly all actives have a fitted effect of over 80% in size; further: potency means the concentration at half of the fitted maximal effect).
Assay [7] has as its target Nucleoprotein (Lymphocytic choriomeningitis virus (strain Armstrong)) (UniProt P09992). Put plainly: qHTS for Inhibitors of the Functional Ribonucleoprotein Complex (vRNP) of Lymphocytic Choriomeningitis Arenaviruses (LCMV): LCMV Primary Screen - GLuc reporter signal (AID 1347086). Further: nearly all actives have a fitted effect of over 70% in size. Further: potency means the concentration at half of the fitted maximal effect. On activity change, negative = inhibition: on the % scale 0 is the no-effect control and ±100 the full control effect.
A short description of assay [8]: Cytotoxicity counterscreen for inhibitors of SARS-CoV-2 cell entry (AID 1645845). Further: nearly all actives have a fitted effect of over 50% in size. Further: potency means the concentration at half of the fitted maximal effect. In short, it runs like this:
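ATP-content luminescence (ATPLite 1step, 15 min RT) read after 48 h compound exposure of Expi293F cells stably expressing human ACE2; normalized to cells-only wells and media-only wells.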

Assay [9] can be described thus: Primary qHTS to identify inhibitors of SARS-CoV-2 cell entry (AID 1645846). Further: nearly all actives have a fitted effect of over 45% in size. Further: potency means the concentration at half of the fitted maximal effect. As to conditions: activity change, negative = inhibition: at 57.1 µM (top of the series) unless noted. In short, it runs like this:
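Luminescence readout (Bright-Glo luciferase) 48 h after pseudoparticle addition. HEK293-ACE2 cells, 1500/well; compound pre-incubation 1 h; Normalized to spike PP and bald PP.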
For orientation: Quantitative high-throughput screening tests each substance at several concentrations.

Assay [10] addresses Nuclear receptor subfamily 1 group I member 3 (Homo sapiens) (UniProt Q14994). Put plainly: Primary qHTS for antagonist of constitutive androstane receptor (CAR) against the NCATS DSHEA and TCM libraries (AID 1794836; active means well fitted curve in the direction sought with a large enough effect; an effect the other way counts as inactive or inconclusive;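 further: HepG2 cells stably expressing hCAR with CYP2B6 luciferase reporter stimulated by CITCO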). The method, boiled down: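 Antagonist mode: CAR reporter luminescence (ONE-Glo) in HepG2-CYP2B6-hCAR cells stimulated with 48 uM CITCO (final) over 24 h at 37 C, compounds titrated; viability read first by CellTiter-Fluor fluorescence.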

Assay [11] can be described thus: Confirmatory qHTS for VERO E6 Cytotoxicity Assay: Counterscreen for SARS-CoV-2 CPE Assay (AID 1508605). Further: on the % scale 0 is the no-effect control and ±100 the full control effect; nearly all actives have a fitted effect of over 60% in size.
A short description of assay [12]: Primary qHTS for Huh7 cytotoxicity: counterscreen for inhibitors of MERS-S pseudotyped particle cell entry (AID 1479147). The following applies: outcome: dose series up to 57.1 µM unless noted.
A short description of assay [13]: Primary qHTS for inhibitors of MERS-S pseudo-typed particle cell entry (AID 1479149). Further: nearly all actives have a fitted effect of over 60% in size. On activity change, negative = inhibition: on the % scale 0 is the no-effect control and ±100 the full control effect.
The nature of assay [14]: Primary qHTS for Vero E6 cytotoxicity: counterscreen for inhibitors of SARS-S pseudo-typed particle cell entry (AID 1479150). The following applies: outcome: dose series up to 57.1 µM unless noted.
The nature of assay [15]: qHTS Assay for Lipid Storage Modulators (AID 1519). The following applies: Drosophila S3 cells, BODIPY lipid droplet/cell ratio, laser cytometry, cells loaded with oleic acid. The method, boiled down:
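Cells seeded at 5,000 per well were treated with compounds over a concentration series and loaded with oleic acid (400 uM, as added). Lipid droplet fluorescence (488 nm excitation, 500-530 nm channel) was read by laser-scanning cytometry and normalized to 20 uM Triacsin C.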

A short description of assay [16]: qHTS profiling of the MIPE4 collection as inhibitors of Plasmodium falciparum (3D7) proliferation (AID 743344; call rule not given here;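 further: scaled between DMSO vehicle wells and 0.29 µM artemisinin as full inhibition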). The following applies: P. falciparum 3D7 in erythrocytes, SYBR Green DNA fluorescence, 72 h; at 28.5 µM (top of the series) unless noted. In short, it runs like this: (§1)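 Parasite DNA was quantified by SYBR Green I fluorescence (ex 485, em 535 nm) after overnight lysis in saponin/Triton buffer at room temperature. Cultures at 0.3% parasitemia and 2.5% hematocrit were first exposed to compound for 72 h at 37 C; signals were normalised to artemisinin (0.29 uM) and vehicle wells.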

A short description of assay [17]: qHTS profiling of the MIPE4 collection as inhibitors of Plasmodium falciparum (DD2) proliferation (AID 743345; call rule not given here). As to conditions: P. falciparum Dd2 in erythrocytes, SYBR Green DNA, 72 h; at 28.5 µM (top of the series) unless noted. In short, it runs like this: as §1
Assay [18] can be described thus: qHTS profiling of the MIPE4 collection as inhibitors of Plasmodium falciparum (DD2) proliferation (Rep 2) (AID 743346; call rule not given here). The following applies: P. falciparum Dd2 in erythrocytes, SYBR Green DNA, 72 h; at 28.5 µM (top of the series) unless noted. In short, it runs like this:
as §1

Assay [19] can be described thus: Primary qHTS for inhibitors of SARS-S pseudo-typed particle cell entry (AID 1479145). Further: nearly all actives have a fitted effect of over 45% in size.

Inconclusive results are not listed. Active and inactive are the calls of the source. Unless noted, the call rests on the fitted dose curve.

Sequence of Alpha-galactosidase (Coffea arabica) (Q42656 whole entry, looked up): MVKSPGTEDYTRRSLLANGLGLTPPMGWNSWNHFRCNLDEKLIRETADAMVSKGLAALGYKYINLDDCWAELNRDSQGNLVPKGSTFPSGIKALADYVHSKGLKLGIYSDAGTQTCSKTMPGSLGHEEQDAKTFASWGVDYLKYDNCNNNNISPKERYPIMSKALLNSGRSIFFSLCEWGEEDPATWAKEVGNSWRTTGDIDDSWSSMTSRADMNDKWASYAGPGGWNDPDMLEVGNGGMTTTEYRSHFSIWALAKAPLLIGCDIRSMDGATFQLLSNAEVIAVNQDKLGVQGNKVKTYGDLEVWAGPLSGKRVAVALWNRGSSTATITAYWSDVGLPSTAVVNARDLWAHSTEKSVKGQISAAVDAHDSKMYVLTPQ
Sequence of Nucleoprotein (Lymphocytic choriomeningitis virus (strain Armstrong)) (P09992 whole entry, looked up): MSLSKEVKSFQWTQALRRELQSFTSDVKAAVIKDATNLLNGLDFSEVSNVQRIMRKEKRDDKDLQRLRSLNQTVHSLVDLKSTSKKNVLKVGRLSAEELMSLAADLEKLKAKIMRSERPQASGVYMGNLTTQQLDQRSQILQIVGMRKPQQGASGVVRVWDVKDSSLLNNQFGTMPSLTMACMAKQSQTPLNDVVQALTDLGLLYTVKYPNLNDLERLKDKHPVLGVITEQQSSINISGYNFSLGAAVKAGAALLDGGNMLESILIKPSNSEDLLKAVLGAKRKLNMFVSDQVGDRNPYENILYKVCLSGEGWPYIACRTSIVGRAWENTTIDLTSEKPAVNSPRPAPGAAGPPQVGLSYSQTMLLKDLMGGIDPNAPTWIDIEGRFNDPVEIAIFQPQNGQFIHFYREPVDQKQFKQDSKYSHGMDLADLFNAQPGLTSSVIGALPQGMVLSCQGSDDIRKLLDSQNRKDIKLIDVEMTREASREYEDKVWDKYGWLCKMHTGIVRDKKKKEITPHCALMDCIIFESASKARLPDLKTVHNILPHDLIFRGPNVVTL
Sequence of Nuclear receptor subfamily 1 group I member 3 (Homo sapiens) (Q14994 whole entry, looked up): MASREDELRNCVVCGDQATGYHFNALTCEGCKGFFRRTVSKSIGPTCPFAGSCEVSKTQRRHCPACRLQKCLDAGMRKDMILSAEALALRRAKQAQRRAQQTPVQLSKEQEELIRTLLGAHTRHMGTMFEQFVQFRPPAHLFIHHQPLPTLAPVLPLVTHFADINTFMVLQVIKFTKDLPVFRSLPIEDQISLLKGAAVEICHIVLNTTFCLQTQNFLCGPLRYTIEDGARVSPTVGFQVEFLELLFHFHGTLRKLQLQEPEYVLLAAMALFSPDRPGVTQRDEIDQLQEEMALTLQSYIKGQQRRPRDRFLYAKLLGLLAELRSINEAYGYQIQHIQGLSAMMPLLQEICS

Consider `COc1cc2ncnc(Nc3cccc(Cl)c3)c2cc1OC`, for which the result in assay [1], in assay [2] and in assay [4] was inactive. The Potency entry in assay [3], in assay [5], in [6], in assay [7] and in [8] was “inactive” throughout. In assay [9], the activity change, negative = inhibition worked out at 0.792%.
As to `COc1cc2c(Nc3ccc(NC(=O)c4ccccc4)cc3)ncnc2cc1OCCCN1CCOCC1`, the Potency entry in [5], in assay [6] and in assay [7] was “inactive” each time. Besides, the Potency in assay [8] was 31.6 µM (active); in assay [9], 7.94 µM (active).
Turning to `COc1ccc(NC(=O)/C=C/c2ccc(Cl)cc2)cc1`, the Potency entry in assay [5] and in [7] was “inactive” each time.
On to `C=C1C([C@@]2(C)C(OC(C)=O)CC(=O)O[C@@](C)(COC(C)=O)C2CC(=O)OC)C(OC=O)C(OC(=O)C(O)C(C)CC)[C@]2(C)C(c3ccoc3)CC(=O)C12O` (some centres not stated), for which the Potency entry in [5] and in [7] was “inactive” throughout.
As for `N#CC(c1ccnc(NCCc2cccnc2)n1)c1nc2ccccc2s1` (configuration not stated), the Potency result in [5] and in assay [9] was “inactive” in each case. In assay [6], the Potency is 15.3 µM (active).
Turning to `OCc1ccc(-c2nn(Cc3ccccc3)c3ccccc23)o1`, the outcome in [1], in assay [2] and in assay [4] was inactive. Further, in [3], the Potency is 4.47 µM (active). The Potency result in assay [5], in assay [6] and in assay [7] was “inactive” in each case. The activity change, negative = inhibition in [9] is -87.6%.
For `C=C1C(=CC=C2CCC[C@]3(C)[C@@H]([C@H](C)CCCC(C)(C)O)CC[C@@H]23)C[C@@H](O)C[C@@H]1O`, the Potency entry in assay [5] and in assay [7] was “inactive” each time.
Consider `c1ccc(-c2oc3ncnc(NC[C@@H]4CCCO4)c3c2-c2ccccc2)cc1`, for which the Potency entry in [5] and in [7] was “inactive” in each case. In addition, the activity change, negative = inhibition in assay [9] was -93.9%.
For the molecule `O=C(/C=C/c1ccc(O)c(O)c1)OC(Cc1ccc(O)c(O)c1)C(=O)O` (configuration not stated), the Potency result in assay [5], in assay [7] and in assay [10] was “inactive” throughout.
For the molecule `NC(=O)c1cnc(-c2ccc(C3(N)CCC3)cc2)c(-c2ccccc2)c1`, the Potency result in [5], in assay [7] and in assay [8] was “inactive” in each case.
For `CNC(=O)[C@H](Cc1ccccc1)NC(=O)[C@H](CC(C)C)[C@H](CSc1cccs1)C(=O)NO`, the Potency entry in assay [5], in assay [7] and in assay [8] was “inactive” each time. Also, the activity change, negative = inhibition in [9] is -35.2%.
As for `CN[C@@H](C)[C@H]1[C@H](O)C[C@@]2(C)[C@@H]3CC[C@H]4C(C)(C)[C@@H](NC)CC[C@@]45C[C@@]35CC[C@]12C`, the Potency result in assay [5], in assay [7] and in [11] was “inactive” throughout. Also, the outcome in assay [8] is “inactive [at 11.3 µM]”.
For the molecule `O=C(CCCCCCC(=O)Nc1ccc([C@H]2O[C@@H](CSc3nc(-c4ccccc4)c(-c4ccccc4)o3)C[C@@H](c3ccc(CO)cc3)O2)cc1)NO`, the Potency entry in assay [5] and in [7] was “inactive” each time. In addition, the activity change, negative = inhibition in assay [9] stood at 1.44% [at 11.3 µM].
In the case of `Nc1ccn([C@@H]2O[C@H](CO)[C@@H](O)[C@H]2O)c(=O)n1`, the Potency entry in assay [5], in assay [7], in assay [13] and in assay [8] was “inactive” throughout. The molecule was classed as inactive in assay [12] and in [14]. In assay [9], the activity change, negative = inhibition was -8.54%.
As for `NC(N)=Nc1nc(CSCCC(N)=NS(N)(=O)=O)cs1`, the Potency entry in assay [5] and in assay [7] was “inactive” throughout.
For the molecule `NC(=NCCCCCCN=C(N)N=C(N)Nc1ccc(Cl)cc1)N=C(N)Nc1ccc(Cl)cc1`, the Potency entry in [5] and in assay [7] was “inactive” throughout. The Potency in [9] was 17.8 µM (active).
Consider `Cc1cc(Nc2cc(CN3CCOCC3)c3nc(C)c(Cc4ccc(Cl)cc4F)n3n2)n[nH]1`, for which the Potency result in assay [5] and in assay [7] was “inactive” each time.
In the case of `Brc1c(Br)c(Br)c2[nH]cnc2c1Br`, the call in assay [4] was inactive. Moreover, the Potency result in assay [5] and in [7] was “inactive” throughout.
As to `CC(C(=O)O)c1ccc(-c2ccccc2)c(F)c1` (configuration not stated), in assay [15] (at 57.5 µM (top of the series)), the activity change, negative = inhibition was 7.18% (inactive). Also, the max response in [15] (measured here: cell count channel max response) worked out at 15.4%; in assay [15] (measured here: lipid channel max response) it was 28.2%. For the same molecule, in assay [16], the parasite growth, % of DMSO control was determined as 86.5%. Besides, the parasite growth remaining, % of DMSO control (lower = more inhibition) in assay [17] stood at 95.5%. Moreover, the parasite growth, % of control (lower = inhibition) in assay [18] was found to be 114%. Besides, the Potency result in assay [5], in assay [19], in [13] and in [8] was “inactive” throughout. Moreover, the molecule was classed as inactive in assay [12] and in assay [14].
With `CC(=O)O[C@@]12CO[C@@H]1C[C@H](O)[C@@]1(C)C(=O)[C@H](O)C3=C(C)[C@@H](OC(=O)[C@H](O)[C@@H](NC(=O)c4ccccc4)c4ccccc4)C[C@@](O)([C@@H](OC(=O)c4ccccc4)C12)C3(C)C` (some centres not stated), the Potency result in assay [5] and in assay [7] was “inactive” in each case.
For `CC[C@H](C)[C@@H]1NC(=O)CNC(=O)c2csc(n2)[C@H](C(C)(C)O)OC(=O)C(C)(C)[C@H](CCCC(C)(Cl)Cl)OC(=O)c2csc1n2`, the Potency entry in [5] and in assay [7] was “inactive” throughout.
For the molecule `O=C1NC(=O)C(c2ccccc2[N+](=O)[O-])=C1Nc1ccc(O)c(Cl)c1`, the molecule was classed as inactive in assay [1] and in assay [2]. In addition, the Potency entry in [3], in assay [5], in assay [7] and in [8] was “inactive” throughout.
Regarding `FC(F)(F)c1ccc(C=Cc2nc(COc3ccc(CCCCn4ccnn4)cc3)co2)cc1`, the values for the Potency in [5] and in [7] were 0.0432 µM (active) and 0.0217 µM (active), respectively.
Regarding `Cn1cnc(=N)c2[nH]cnc21`, the Potency result in assay [5], in assay [7] and in assay [8] was “inactive” in each case. Moreover, the activity change, negative = inhibition in [9] is -0.211% [at 114 µM].
Take `C[C@@H](N)c1ccc(C(=O)Nc2ccnc3[nH]ccc23)cc1`: the Potency result in assay [5] and in assay [7] was “inactive” each time. The activity change, negative = inhibition in assay [9] was -95.9%.
In the case of `COc1cc(C(C)C)c(Oc2cnc(NC(CO)CO)nc2N)cc1I`, the Potency result in assay [5], in assay [7], in assay [8] and in [9] was “inactive” throughout.
As to `CC1OC(OC2CC(O)C3(CO)C4C(O)CC5(C)C(C6=CC(=O)OC6)CCC5(O)C4CCC3(O)C2)C(O)C(O)C1O` (configuration not stated), the Potency result in assay [5] and in assay [7] was “inactive” in each case.
`CC1=CC(O)C(O)C2(C)C1CC1OC(=O)C(O)C3C(C)C(O)C4(O)OCC13C42` (configuration not stated): the Potency result in assay [5] and in [7] was “inactive” each time.
